Results on 17 compounds are retold here after PubChem BioAssay (EPA / NIEHS).

“And” between values parts separate entries of the source, which are not always exact repeats. Equal entries are not always repeated. Records with an inconclusive call do not appear. Some structures have more than one record in an assay (separate samples or runs), and their calls can disagree. The source made the active and inactive calls. The calls were made as follows: active = hit-call score of the fitted dose curve at least 0.9, where 1 is the maximum; inconclusive = response in the unintended direction; inactive = score below 0.9.

For orientation: AC50 means the midpoint of the concentration-response curve, whichever way the signal moves.

The nature of experiment [1]: ACEA_AR_antagonist_AUC_viability: ACEA Biosciences xCELLigence Real-Time Cell Analysis on Androgen Receptor Antagonism for Viability (AID 2283776).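 Also: 22Rv1 human prostate cancer cells growing on impedance electrode plates; hits lower the growth signal relative to DMSO meaning cytotoxicity.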 The method, boiled down:
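Impedance read-out (RT-CES): area under growth curve at 80 h post-dose, loss of signal scored vs DMSO baseline. 22Rv1 cells; 8-pt 1:4 series, top 100 uM final, ≤0.5% DMSO; biological duplicate.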

The test system of experiment [2] is frog Estrogen Receptor (ESR1), gene 398734. Nature of the experiment: ATG_frER1_XSP1: Attagene TRANS-FACTORIAL Multi-Species (XSP1) HepG2 Assay for frog Estrogen Receptor (ESR1) (AID 2283777). The method, boiled down:
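After transient transfection and 24 h compound treatment, total RNA from HepG2 cells was reverse-transcribed, amplified, FAM-labeled and resolved by capillary electrophoresis. Signal increases were fitted against DMSO controls.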

Experiment [3] concerns zebrafish Estrogen Receptor (ESR2A), gene 317734. Nature of the experiment: ATG_zfER2a_XSP1: Attagene TRANS-FACTORIAL Multi-Species (XSP1) HepG2 Assay for zebrafish Estrogen Receptor (ESR2A) (AID 2283778). The procedure, abridged: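 Gain-of-signal reporter transcription readout from GAL4-UAS units in transiently transfected HepG2 cells, 24 h exposure, 3 nM 6-alpha-fluorotestosterone co-present. Detection by RT-PCR with capillary electrophoresis fluorescence.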

For experiment [4], the target named is chicken Estrogen Receptor (ESR1), ESR1 (gene 396099) (UniProt P06212). Nature of the experiment: ATG_chERa_XSP1: Attagene TRANS-FACTORIAL Multi-Species (XSP1) HepG2 Assay for chicken Estrogen Receptor (ESR1) (AID 2283779). The procedure, abridged: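 Gain-of-signal reporter transcription, relative to DMSO, was scored in transiently transfected HepG2 cells after a 24 h dose. Fluorescence intensity of amplified, digested reporter cDNA fragments served as the endpoint.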
Sequence of chicken Estrogen Receptor (ESR1), ESR1 (gene 396099) (P06212 whole entry, looked up, the tested form may be a part): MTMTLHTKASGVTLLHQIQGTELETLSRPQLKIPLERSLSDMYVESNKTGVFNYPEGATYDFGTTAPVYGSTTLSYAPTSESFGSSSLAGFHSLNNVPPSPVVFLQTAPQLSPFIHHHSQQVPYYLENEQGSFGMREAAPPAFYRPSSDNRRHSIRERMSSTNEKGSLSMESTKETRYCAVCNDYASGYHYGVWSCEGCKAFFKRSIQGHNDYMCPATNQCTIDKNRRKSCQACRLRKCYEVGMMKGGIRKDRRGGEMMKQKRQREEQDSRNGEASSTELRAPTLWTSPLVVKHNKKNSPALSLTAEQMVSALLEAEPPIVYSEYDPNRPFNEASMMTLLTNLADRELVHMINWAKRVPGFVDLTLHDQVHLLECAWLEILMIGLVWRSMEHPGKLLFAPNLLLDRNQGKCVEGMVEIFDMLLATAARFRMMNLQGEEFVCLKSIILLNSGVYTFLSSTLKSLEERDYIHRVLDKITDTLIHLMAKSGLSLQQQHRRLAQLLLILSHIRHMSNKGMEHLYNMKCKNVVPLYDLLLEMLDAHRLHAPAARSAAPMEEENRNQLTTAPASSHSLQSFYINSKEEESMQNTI

Experiment [5] has as its target Estrogen receptor (Homo sapiens) (UniProt P03372). The experiment in a line: ATG_hERa_XSP1: Attagene TRANS-FACTORIAL Multi-Species (XSP1) HepG2 Assay for human Estrogen Receptor (ESR1) (AID 2283780). The procedure, abridged:
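Reporter transcripts from multiplexed GAL4-UAS units driven by NR-Gal4 chimeras in transiently transfected HepG2 were measured by RT-PCR with capillary electrophoresis 24 h post-dose, with 3 nM 6-alpha-fluorotestosterone present; gain-of-signal relative to DMSO.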

Experiment [6] has as its system turtle Estrogen Receptor (ESR1), gene 101933533. Nature of the experiment: ATG_trERa_XSP1: Attagene TRANS-FACTORIAL Multi-Species (XSP1) HepG2 Assay for turtle Estrogen Receptor (ESR1) (AID 2283781). The method, boiled down:
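Cell-based chimeric NR-Gal4 transactivation; HepG2; 24 h dosing; mRNA reporter detected by RT-PCR and capillary electrophoresis fluorescence.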

In experiment [7] the target is Estrogen receptor beta (Homo sapiens) (UniProt Q92731). Nature of the experiment: ATG_hERb_XSP1: Attagene TRANS-FACTORIAL Multi-Species (XSP1) HepG2 Assay for human Estrogen Receptor (ESR2) (AID 2283788). The method, boiled down: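 Multiplexed trans-activation in transfected HepG2: ERβ-Gal4 reporter transcripts after 24 h treatment, detected by RT-PCR plus capillary electrophoresis.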
Sequence of Estrogen receptor beta (Homo sapiens) (Q92731 whole entry, looked up, the tested form may be a part): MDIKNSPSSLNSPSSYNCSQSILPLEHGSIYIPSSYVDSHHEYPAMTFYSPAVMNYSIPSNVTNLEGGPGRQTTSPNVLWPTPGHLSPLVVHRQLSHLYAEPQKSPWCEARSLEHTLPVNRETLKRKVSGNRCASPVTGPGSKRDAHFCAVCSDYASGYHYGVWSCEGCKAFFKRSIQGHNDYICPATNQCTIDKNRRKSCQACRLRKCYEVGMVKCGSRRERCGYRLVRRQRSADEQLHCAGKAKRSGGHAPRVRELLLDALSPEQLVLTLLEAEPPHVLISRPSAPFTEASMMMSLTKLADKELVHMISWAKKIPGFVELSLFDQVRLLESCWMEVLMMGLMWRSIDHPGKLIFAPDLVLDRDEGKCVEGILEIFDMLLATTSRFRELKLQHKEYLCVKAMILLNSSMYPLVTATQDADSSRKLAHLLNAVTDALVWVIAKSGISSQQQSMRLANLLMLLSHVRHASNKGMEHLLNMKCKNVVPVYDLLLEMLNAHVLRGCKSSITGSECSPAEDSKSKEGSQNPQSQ

The nature of experiment [8]: ATG_M_06_XSP1: Attagene TRANS-FACTORIAL Multi-Species (XSP1) HepG2 Assay for M06 Transcription Factor (Internal Marker) (AID 2283790). The procedure, abridged:
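This background-control readout tracks M06 reporter mRNA, measured by RT-PCR and capillary electrophoresis. HepG2 cells transiently carrying the GAL4-UAS reporter panel were dosed for 24 h with 3 nM 6-alpha-fluorotestosterone added for partial AR stimulation; increases were scored relative to DMSO.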

The nature of experiment [9]: ATG_M_61_XSP1: Attagene TRANS-FACTORIAL Multi-Species (XSP1) HepG2 Assay for M61 Transcription Factor (Internal Marker) (AID 2283797). The procedure, abridged: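 Background-control readout: reporter transcripts measured by RT-PCR and capillary electrophoresis 24 h after dosing transiently transfected HepG2 multi-reporter cells, with 3 nM 6-alpha-fluorotestosterone present. Fitted in the positive direction relative to DMSO.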

The target in experiment [10] is Peroxisome proliferator-activated receptor gamma (Homo sapiens) (UniProt P37231). Nature of the experiment: ATG_hPPARg_XSP1: Attagene TRANS-FACTORIAL Multi-Species (XSP1) HepG2 Assay for human Peroxisome Proliferator-activated Receptor gamma (PPARg) (AID 2283800). The method, boiled down:
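Reporter mRNA induction, measured by RT-PCR with capillary electrophoresis 24 h after dosing, scored as gain over DMSO. Transfected HepG2 cells express exogenous NR-Gal4 chimeras driving GAL4-UAS reporters; medium includes 3 nM 6-alpha-fluorotestosterone.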

Experiment [11] deals with zebrafish Peroxisome Proliferator-activated Receptor gamma (PPARg), gene 557037. The experiment in a line: ATG_zfPPARg_XSP1: Attagene TRANS-FACTORIAL Multi-Species (XSP1) HepG2 Assay for zebrafish Peroxisome Proliferator-activated Receptor gamma (PPARg) (AID 2283801). The method, boiled down:
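Trans-activation readout of chimeric zebrafish PPARg–GAL4 in transiently transfected human HepG2 cells, 24 h chemical exposure (medium includes 3 nM 6-alpha-fluorotestosterone). Reporter transcripts measured by RT-PCR and capillary electrophoresis, fitted as gain over DMSO.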

In experiment [12] the target is mouse Peroxisome Proliferator-activated Receptor gamma (PPARg), Pparg (gene 19016) (UniProt P37238). The experiment in a line: ATG_mPPARg_XSP1: Attagene TRANS-FACTORIAL Multi-Species (XSP1) HepG2 Assay for mouse Peroxisome Proliferator-activated Receptor gamma (PPARg) (AID 2283802). The method, boiled down: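 Readout is reporter mRNA induction, measured by RT-PCR with 6-FAM labelling, HpaI digestion and capillary electrophoresis, 24 h post-dose relative to DMSO. Transient multi-reporter transfection of human HepG2 with mouse PPARg–GAL4 fusion; 3 nM 6-alpha-fluorotestosterone included.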
Sequence of mouse Peroxisome Proliferator-activated Receptor gamma (PPARg), Pparg (gene 19016) (P37238 whole entry, looked up, the tested form may be a part): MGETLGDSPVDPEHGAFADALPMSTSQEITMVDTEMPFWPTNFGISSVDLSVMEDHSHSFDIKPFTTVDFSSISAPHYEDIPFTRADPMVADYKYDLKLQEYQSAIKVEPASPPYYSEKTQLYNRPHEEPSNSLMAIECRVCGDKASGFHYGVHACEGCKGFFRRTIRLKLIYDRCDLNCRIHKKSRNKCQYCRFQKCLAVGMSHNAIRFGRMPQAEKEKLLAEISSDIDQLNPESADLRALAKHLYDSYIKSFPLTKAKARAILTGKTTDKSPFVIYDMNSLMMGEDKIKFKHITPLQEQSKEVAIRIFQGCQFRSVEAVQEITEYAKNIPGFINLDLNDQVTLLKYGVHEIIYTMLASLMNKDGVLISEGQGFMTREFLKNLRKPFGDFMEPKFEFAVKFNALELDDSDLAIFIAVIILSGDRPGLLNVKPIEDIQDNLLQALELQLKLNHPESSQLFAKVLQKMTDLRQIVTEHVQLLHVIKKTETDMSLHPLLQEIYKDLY

Experiment [13] can be described thus: ACEA_AR_agonist_AUC_viability: ACEA Biosciences xCELLigence Real-Time Cell Analysis on Androgen Receptor Agonism for Viability (AID 2283775).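 As to AC50: viability read 80 hours after compound addition.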 The method, boiled down: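 Viability endpoint from xCELLigence impedance in 22Rv1 prostate cells at 80 h. Eight-point series, 100 uM maximum final.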
A further experiment has as its target AR (gene 367) (UniProt P10275). The experiment in a line: ACEA_AR_antagonist_80hr: ACEA Biosciences xCELLigence Real-Time Cell Analysis on Androgen Receptor Antagonism for Proliferation (AID 2283787).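 Also: 22Rv1 human prostate cancer cells with growth followed by electrical impedance; hits lower the impedance growth signal relative to DMSO.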 The method, boiled down:
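Using 22Rv1 cells held in assay medium, we dosed compounds (100 uM maximum final, 1:4 serial, eight points, 0.5% DMSO at top) and recorded cell-electrode impedance; the 80 hr timepoint was analyzed against DMSO.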

Experiment [14] is described as follows: STM_H9_NormalizedViability: Cytotoxicity Assessment at 120 hours in the Stemina devTOX quickPredict H9 human embryonic stem cell (hESC)-based Assay (AID 2283784). The procedure, abridged: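 CellTiter-Fluor RFU, background-subtracted, expressed relative to 0.1% DMSO neutral control by plate. Pluripotent H9 cells; treatment with daily re-dosing. Plates carried 1uM methotrexate (positive) and 5 nM methotrexate (negative) references.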

A short description of experiment [15]: ACEA_ER_AUC_viability: ACEA Biosciences xCELLigence Real-Time Cell Analysis on Estrogen Receptor Agonism for Viability (AID 2283782).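 Also: hit means loss of impedance signal meaning reduced cell growth or viability.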 The procedure, abridged: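 Continuous-exposure impedance cell analysis uses T-47D cells in charcoal-stripped serum, eight 1:4 dilutions topping at 100 uM final, biological duplicate. Area under the growth curve at 80 h is fitted against DMSO baseline.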

Experiment [16] has as its system turtle Androgen Receptor (AR), gene 101947425. Nature of the experiment: ATG_trAR_XSP1: Attagene TRANS-FACTORIAL Multi-Species (XSP1) HepG2 Assay for turtle Androgen Receptor (AR) (AID 2283786). The procedure, abridged:
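Partial androgen stimulation is provided by 3 nM 6-alpha-fluorotestosterone in a multi-species trans-factorial panel expressing a turtle AR–GAL4 fusion in HepG2. After 24 h, reporter mRNA is measured by RT-PCR and capillary electrophoresis and fitted upward against DMSO.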

Sequence of AR (gene 367) (P10275 whole entry, looked up): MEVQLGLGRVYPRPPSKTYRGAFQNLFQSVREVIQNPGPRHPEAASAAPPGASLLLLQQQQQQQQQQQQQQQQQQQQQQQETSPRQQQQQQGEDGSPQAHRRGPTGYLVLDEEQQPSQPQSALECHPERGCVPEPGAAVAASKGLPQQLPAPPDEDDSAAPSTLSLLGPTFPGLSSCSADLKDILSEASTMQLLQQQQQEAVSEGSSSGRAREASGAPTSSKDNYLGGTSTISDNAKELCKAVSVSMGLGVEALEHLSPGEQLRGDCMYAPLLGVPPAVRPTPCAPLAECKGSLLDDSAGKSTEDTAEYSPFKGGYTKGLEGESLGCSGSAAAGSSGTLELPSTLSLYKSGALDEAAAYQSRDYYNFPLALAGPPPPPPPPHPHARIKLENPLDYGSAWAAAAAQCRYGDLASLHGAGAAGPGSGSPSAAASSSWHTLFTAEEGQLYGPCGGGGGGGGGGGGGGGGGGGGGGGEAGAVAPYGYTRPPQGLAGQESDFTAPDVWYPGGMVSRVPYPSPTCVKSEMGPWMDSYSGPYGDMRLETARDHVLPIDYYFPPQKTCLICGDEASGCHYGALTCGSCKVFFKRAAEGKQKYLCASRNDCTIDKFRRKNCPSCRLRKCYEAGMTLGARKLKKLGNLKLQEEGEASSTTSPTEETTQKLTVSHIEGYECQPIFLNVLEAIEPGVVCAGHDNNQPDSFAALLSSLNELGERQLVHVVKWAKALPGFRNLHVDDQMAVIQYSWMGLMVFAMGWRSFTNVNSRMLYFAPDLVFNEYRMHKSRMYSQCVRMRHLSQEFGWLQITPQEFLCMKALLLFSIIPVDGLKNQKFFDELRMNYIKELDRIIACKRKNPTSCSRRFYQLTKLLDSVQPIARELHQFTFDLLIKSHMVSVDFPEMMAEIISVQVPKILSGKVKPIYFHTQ
Sequence of Estrogen receptor (Homo sapiens) (P03372 whole entry, looked up, the tested form may be a part): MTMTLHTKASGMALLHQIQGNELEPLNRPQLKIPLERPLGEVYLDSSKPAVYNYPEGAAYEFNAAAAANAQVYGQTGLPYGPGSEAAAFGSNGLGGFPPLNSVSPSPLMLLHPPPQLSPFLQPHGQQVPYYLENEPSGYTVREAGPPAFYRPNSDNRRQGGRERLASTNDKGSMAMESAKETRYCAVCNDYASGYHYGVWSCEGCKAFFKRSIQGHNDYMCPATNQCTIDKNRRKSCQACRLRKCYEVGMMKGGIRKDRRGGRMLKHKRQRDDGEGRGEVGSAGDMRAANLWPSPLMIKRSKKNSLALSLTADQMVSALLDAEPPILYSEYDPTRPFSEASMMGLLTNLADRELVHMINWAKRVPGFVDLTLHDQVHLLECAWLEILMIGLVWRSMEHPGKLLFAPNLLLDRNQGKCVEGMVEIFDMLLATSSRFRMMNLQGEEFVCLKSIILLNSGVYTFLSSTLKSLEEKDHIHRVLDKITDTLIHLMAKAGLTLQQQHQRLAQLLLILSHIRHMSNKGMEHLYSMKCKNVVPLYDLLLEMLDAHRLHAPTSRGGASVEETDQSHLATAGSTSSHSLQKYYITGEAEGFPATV
Sequence of Peroxisome proliferator-activated receptor gamma (Homo sapiens) (P37231 whole entry, looked up, the tested form may be a part): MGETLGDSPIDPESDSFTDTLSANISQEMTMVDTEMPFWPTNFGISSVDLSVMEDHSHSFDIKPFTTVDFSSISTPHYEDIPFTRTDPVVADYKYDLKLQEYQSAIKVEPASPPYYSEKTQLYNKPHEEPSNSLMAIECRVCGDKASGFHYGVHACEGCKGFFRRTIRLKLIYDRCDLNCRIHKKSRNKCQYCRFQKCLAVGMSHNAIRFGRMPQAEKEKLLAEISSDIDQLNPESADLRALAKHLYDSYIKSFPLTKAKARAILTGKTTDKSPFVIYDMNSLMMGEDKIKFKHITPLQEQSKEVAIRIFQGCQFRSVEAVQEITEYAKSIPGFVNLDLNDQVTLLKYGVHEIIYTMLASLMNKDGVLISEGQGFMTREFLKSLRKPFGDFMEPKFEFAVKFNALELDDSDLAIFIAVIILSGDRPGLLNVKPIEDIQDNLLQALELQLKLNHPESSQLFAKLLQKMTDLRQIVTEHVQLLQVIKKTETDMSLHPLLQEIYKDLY

For `CC(=O)S[C@@H]1CC2=CC(=O)CC[C@]2(C)[C@H]2CC[C@@]3(C)[C@@H](CC[C@@]34CCC(=O)O4)[C@H]12`, the AC50 in [1] is 35.4 µM (active). The compound was classed as inactive in experiment [2], in experiment [3], in experiment [4], in experiment [5], in experiment [6] and in [7]. Also, the outcome in experiment [8], in [9], in experiment [10], in experiment [11] and in [12] was inactive.

For the compound `O=C(c1ccccc1)C1CCCCC1`, the call (in experiment [13]; in experiment [1]; in the experiment with AR (gene 367)) was inactive.

Consider `CCN(Cc1c(F)cccc1Cl)c1c([N+](=O)[O-])cc(C(F)(F)F)cc1[N+](=O)[O-]`, for which the half-maximal activity concentration (AC50) is 50 µM (active) in experiment [13], 25 µM (active) in [1] and 50 µM (active) in experiment [14].

Consider `CCNc1nc(N)nc(Cl)n1`, for which the result in experiment [1] and in experiment [14] was inactive.

With `OB(O)O`, the compound was classed as inactive in experiment [1] and in experiment [14].

`COCCO`: the outcome in [1] was inactive.

For the compound `CCCOC(=O)c1ccc(C(=O)OCCC)nc1`, the call (in experiment [13]; in experiment [1]; in experiment [15]; with AR (gene 367)) was inactive.

In the case of `S=C(S)NCCNC(=S)S.[Mn+2].[S-]C([S-])=NCCN=C([S-])[S-].[Zn+2]`, the result in experiment [15] and in experiment [14] was inactive.

As for `CCCCOC(=O)[C@@H](C)Oc1ccc(Oc2ccc(C(F)(F)F)cn2)cc1`, the call in experiment [13] and in experiment [1] was inactive. In experiment [14], the AC50 was 73.8 µM (active).

For the compound `CCOC(=O)c1ccc(O)cc1`, the compound was called inactive in [1].

`C[C@]12CC[C@@H]3c4ccc(O)cc4C[C@@H](CCCCCCCCCS(=O)CCCC(F)(F)C(F)(F)F)[C@H]3[C@@H]1CC[C@@H]2O` (stereo not given in full): the AC50 in [13] was 10.9 µM (active); in experiment [1], 8.37 µM (active); with AR (gene 367), 11.9 µM (active).

With `CCCN(CCC)c1c([N+](=O)[O-])cc(C(F)(F)F)c(N)c1[N+](=O)[O-]`, the AC50 in experiment [13] was 14.9 µM (active); in [1], 35 µM (active). Also, the result in [14] was inactive.

Regarding `CCOC(=O)C(C)Oc1ccc(Oc2cnc3cc(Cl)ccc3n2)cc1` (stereo not given), the result in experiment [13], in experiment [1] and in experiment [14] was inactive.

Take `N[C@@H](Cc1cc(I)c(Oc2ccc(O)c(I)c2)c(I)c1)C(=O)O`: the AC50 in experiment [13] was 12.5 µM (active); in [1] it was 9.7 µM (active). Also, in experiment [14], the result was inactive.

Take `CCCN(CCC)C(=O)SCC`: the result (in experiment [13]; in the experiment with AR (gene 367)) was inactive.

Take `O=C(c1ccc(O)cc1O)c1ccc(O)cc1O`: the outcome in [1], in [16], in [8], in experiment [9], in experiment [10] and in experiment [12] was inactive. For the same compound, the AC50 in [2] was 0.544 µM (active); in experiment [3], 0.191 µM (active); in [4] it was 3.09 µM (active); in experiment [5], 643 nM (active); in experiment [6], 1.08 µM (active); in [14], 50 µM (active). Also, the AC50 was 26.3 µM (active) with AR (gene 367) and 0.227 µM (active) in experiment [7].

`C#C[C@]1(O)CC[C@H]2[C@@H]3CCC4=CC(=O)CC[C@@H]4[C@H]3CC[C@@]21CC`: the half-maximal activity concentration (AC50) is 0.357 µM (active) in [1]; 0.222 µM (active) in [2]; 0.349 µM (active) in experiment [3]; 0.404 µM (active) in experiment [4]; 277 nM (active) and 33.8 nM (active) in [5]; 327 nM (active) and 83.2 nM (active) in [6]. Further, the compound was classed as inactive in experiment [2], in experiment [3] and in [4].
